Measurements taken from PubChem BioAssay (NCI).
“And” between values parts separate entries of the source, which are not always exact repeats. Identical values can stand only once. The panel holds about 83,000 compounds, 20% with a hit somewhere; the sample as a whole holds those more often.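 How to read the values: 0–100, growth inhibition (40 = 60% inhibited); 0, no net growth; -100 to 0, cell death (-40 = 40% of starting cells died; -100 = all dead).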 The source made the active and inactive calls. Rule for the calls: active = growth percent below 10; inactive = the rest.

Tests used:
Assay in all cases: NCI-60 one-dose screen, 48 h (100 = growth as untreated, 0 = no growth, -100 = all killed)
[1] = system: SK-MEL-2 melanoma
[2] = system: EKVX NSCLC
[3] = system: SN12C renal
[4] = system: UO-31 renal
[5] = system: TK-10 renal
[6] = system: ACHN renal
[7] = system: CAKI-1 renal
[8] = system: A498 renal
[9] = system: CCRF-CEM leukemia
[10] = system: MOLT-4 leukemia; details: 10 µM unless noted

Measured: growth

O=c1ccn2c(n1)OC1CC2OC1COC(c1ccccc1)(c1ccccc1)c1ccccc1 (stereo unspecified)
inactive: [1]; 10 µM 113% | [1]; 100 µM 31.5% | [2]; 10 µM unless noted 96.3% [100 µM] | [3]; 10 µM 103% | [3]; 100 µM 69.2% | [4]; 10 µM 97% | [4]; 100 µM 89.9% | [5]; 10 µM unless noted 134% [100 µM] | [6]; 10 µM 92% | [6]; 100 µM 82.5% | [7]; 10 µM 102% | [7]; 100 µM 65.7% | [8]; 10 µM 116% | [8]; 100 µM 139% | [9]; 10 µM unless noted 81.8% [100 µM]

Cc1c(Cl)cc(Cl)c(N)c1Cl
inactive: [1]; 10 µM unless noted 104% | [2]; 10 µM unless noted 103% | [3]; 10 µM unless noted 117% | [4]; 10 µM unless noted 92.6% | [5]; 10 µM unless noted 109% | [6]; 10 µM unless noted 115% | [7]; 10 µM unless noted 88.7% | [8]; 10 µM unless noted 91% | [9]; 10 µM unless noted 95.5%

O=[N+]([O-])c1cccc2ccc(N/N=C/c3ccccc3O)nc12
inactive: [1]; 10 µM unless noted 149% and 75% | [2]; 10 µM unless noted 78.8% and 82.1% | [3]; 10 µM unless noted 96.4% and 98.5% | [4]; 10 µM unless noted 26.6% and 64.3% | [5]; 10 µM unless noted 150% and 120% | [6]; 10 µM unless noted 68.4% and 103% | [7]; 10 µM unless noted 80.3% | [8]; 10 µM unless noted 92.8% and 95%
3.42% (active) and 86.9% (inactive): [9]; 10 µM unless noted

C/C(=C\c1ccccc1)C(O)C(=O)c1nc2ccc([N+](=O)[O-])cc2[nH]c1=O (stereo unspecified)
inactive: [1]; 10 µM unless noted 93.6% | [2]; 10 µM unless noted 92.6% | [3]; 10 µM unless noted 90% | [4]; 10 µM unless noted 74.4% | [5]; 10 µM unless noted 109% | [6]; 10 µM unless noted 81% | [7]; 10 µM unless noted 96% | [8]; 10 µM unless noted 110% | [9]; 10 µM unless noted 74.8%

CCCCCc1cc[n+](CC(=O)c2ccccc2)cc1
inactive: [1]; 10 µM unless noted 101% and 104% | [2]; 10 µM unless noted 90.4% | [3]; 10 µM unless noted 99.8% and 103% | [4]; 10 µM unless noted 85.6% and 91.3% | [5]; 10 µM unless noted 120% and 101% | [6]; 10 µM unless noted 102% | [7]; 10 µM unless noted 98.7% | [8]; 10 µM unless noted 87.5% and 85.7% | [9]; 10 µM unless noted 92.2% and 99.4% | [10] 104% and 109%

CCOC(=O)C(N)Cc1cc(I)c(O)c(I)c1 (stereo unspecified)
inactive: [1]; 10 µM unless noted 108% and 120% | [2]; 10 µM unless noted 101% and 113% | [3]; 10 µM unless noted 103% and 98.7% | [4]; 10 µM unless noted 81.6% and 78.6% | [5]; 10 µM unless noted 120% and 107% | [6]; 10 µM unless noted 106% and 96% | [7]; 10 µM unless noted 91.6% and 89.2% | [8]; 10 µM unless noted 103% | [9]; 10 µM unless noted 100% and 103% | [10] 102% and 112%

Cc1cccc(Cl)c1N
inactive: [1]; 10 µM unless noted 121% | [2]; 10 µM unless noted 122% | [3]; 10 µM unless noted 112% | [4]; 10 µM unless noted 103% | [5]; 10 µM unless noted 111% | [6]; 10 µM unless noted 108% | [7]; 10 µM unless noted 92.8% | [8]; 10 µM unless noted 107% | [9]; 10 µM unless noted 128% | [10] 100%

O=C(O)Cc1cc(=O)[nH]n(-c2ccccc2)c1=O
inactive: [1]; 10 µM unless noted 116% | [2]; 10 µM unless noted 96% | [3]; 10 µM unless noted 97.9% | [4]; 10 µM unless noted 101% | [5]; 10 µM unless noted 102% | [6]; 10 µM unless noted 105% | [7]; 10 µM unless noted 83.5% | [8]; 10 µM unless noted 97.6% | [9]; 10 µM unless noted 112%

Nc1c(Cl)cc2c(c1Br)C(=O)c1ccccc1C2=O
inactive: [1]; 10 µM unless noted 103% | [2]; 10 µM unless noted 60.2% | [3]; 10 µM unless noted 87.3% | [4]; 10 µM unless noted 63.2% | [5]; 10 µM unless noted 108% | [6]; 10 µM unless noted 73% | [7]; 10 µM unless noted 82.3% | [8]; 10 µM unless noted 110% | [9]; 10 µM unless noted 96.2%

CCCC(=O)OCC(COC(=O)CCC)OC(=O)CCC
inactive: [1]; 10 µM unless noted 99.2% | [2]; 10 µM unless noted 93.7% | [3]; 10 µM unless noted 96.9% | [4]; 10 µM unless noted 87.3% | [5]; 10 µM unless noted 99.4% | [6]; 10 µM unless noted 108% | [7]; 10 µM unless noted 94.8% | [8]; 10 µM unless noted 104% | [9]; 10 µM unless noted 95.4% | [10] 102%

CC(=O)c1cc2ccccc2o1
inactive: [1]; 10 µM unless noted 97.9% | [2]; 10 µM unless noted 106% | [3]; 10 µM unless noted 101% | [4]; 10 µM unless noted 99.6% | [5]; 10 µM unless noted 93.6% | [6]; 10 µM unless noted 101% | [7]; 10 µM unless noted 99.6% | [8]; 10 µM unless noted 104% | [9]; 10 µM unless noted 106%

O=C(NC(=O)c1ccc(F)c(Cl)c1)NC1CC1
inactive: [1]; 10 µM unless noted 107% | [2]; 10 µM unless noted 89.6% | [3]; 10 µM unless noted 102% and 87.9% | [4]; 10 µM unless noted 96.8% | [5]; 10 µM unless noted 94.3% and 96.1% | [6]; 10 µM unless noted 106% and 108% | [7]; 10 µM unless noted 104% and 87.1% | [8]; 10 µM unless noted 95.8% and 96% | [9]; 10 µM unless noted 97.2% and 101%

O=C(O)/C=C/C=C/c1ccccc1
inactive: [1]; 10 µM unless noted 104% and 115% | [2]; 10 µM unless noted 100% | [3]; 10 µM unless noted 96% and 106% | [4]; 10 µM unless noted 93.1% and 88.4% | [5]; 10 µM unless noted 97.3% and 106% | [6]; 10 µM unless noted 103% and 109% | [7]; 10 µM unless noted 98.9% and 101% | [8]; 10 µM unless noted 73.4% | [9]; 10 µM unless noted 102% and 95.1% | [10] 106% and 109%

O=[N+]([O-])c1ccc(NC(c2ccccc2)c2ccc3cccnc3c2O)cc1 (stereo unspecified)
inactive: [1]; 10 µM unless noted 36.3% | [2]; 10 µM unless noted 19.9% | [3]; 10 µM unless noted 14.8% | [5]; 10 µM unless noted 42.7% | [6]; 10 µM unless noted 15.8% | [8]; 10 µM unless noted 55.8% | [9]; 10 µM unless noted 10.2%
active: [4]; 10 µM unless noted -2.13% | [7]; 10 µM unless noted 2.88% | [10] 9.81%

CCCC(=O)Oc1ccc2ccccc2c1
inactive: [1]; 10 µM unless noted 104% | [2]; 10 µM unless noted 101% | [3]; 10 µM unless noted 97% | [4]; 10 µM unless noted 76.8% | [5]; 10 µM unless noted 103% | [6]; 10 µM unless noted 99% | [7]; 10 µM unless noted 103% | [8]; 10 µM unless noted 103% | [9]; 10 µM unless noted 90.2%

Nc1ccc2ccc(NS(=O)(=O)N3CCCCC3)cc2c1
inactive: [1]; 10 µM unless noted 85.4% | [2]; 10 µM unless noted 61.7% | [3]; 10 µM unless noted 43.2% | [4]; 10 µM unless noted 64.8% | [5]; 10 µM unless noted 47.1% | [6]; 10 µM unless noted 56.7% | [7]; 10 µM unless noted 43.4% | [8]; 10 µM unless noted 29.3% | [9]; 10 µM unless noted 18.3%

COC1C(OC(N)=O)C(O)C(Oc2ccc3c(O)c(NC(=O)c4ccc(O)c(CC=C(C)C)c4)c(=O)oc3c2C)OC1(C)C (stereo unspecified)
inactive: [1]; 10 µM unless noted 105% and 111% | [2]; 10 µM unless noted 109% | [3]; 10 µM unless noted 106% and 97.3% | [4]; 10 µM unless noted 107% and 96.9% | [5]; 10 µM unless noted 115% and 108% | [6]; 10 µM unless noted 23.8% and 101% | [7]; 10 µM unless noted 85.9% and 101% | [8]; 10 µM unless noted 106% and 70.8% | [9]; 10 µM unless noted 90% and 59.2%

COc1cc(C2c3cc4c(cc3C(OC(=O)C[n+]3ccccc3)C3COC(=O)C23)OCO4)cc(OC)c1OC (stereo unspecified)
inactive: [1]; 10 µM unless noted 33.5% | [2]; 10 µM unless noted 42.5% | [3]; 10 µM unless noted 12.4% | [4]; 10 µM unless noted 39.4% | [5]; 10 µM unless noted 63.4% | [6]; 10 µM unless noted 20.9% | [7]; 10 µM unless noted 18.1% | [9]; 10 µM unless noted 12.9% | [10] 15.5%
active: [8]; 10 µM unless noted -19.9%

CC(=O)Nc1cscc1NC(C)=O
inactive: [1]; 10 µM unless noted 139% | [2]; 10 µM unless noted 73.2% | [3]; 10 µM unless noted 89.1% | [4]; 10 µM unless noted 93.3% | [5]; 10 µM unless noted 97.8% | [6]; 10 µM unless noted 96.3% | [7]; 10 µM unless noted 73.1% | [8]; 10 µM unless noted 92.9% | [9]; 10 µM unless noted 89.2%

NNC(=O)Nc1ccccc1
inactive: [1]; 10 µM unless noted 106% | [2]; 10 µM unless noted 96.2% | [3]; 10 µM unless noted 101% | [4]; 10 µM unless noted 90% | [5]; 10 µM unless noted 110% | [6]; 10 µM unless noted 100% | [7]; 10 µM unless noted 96.1% | [8]; 10 µM unless noted 85.2% | [9]; 10 µM unless noted 104% | [10] 114%

S=c1nc[nH]c2nc[nH]c12
15.9% (inactive) and -6.1% (active): [5]; 750 µM
active: [7]; 10 µM 7.07%
inactive: [1]; 10 µM unless noted 54.6% [50 µM] | [2]; 10 µM 89.9% | [2]; 50 µM 73.9% | [3]; 10 µM 69.5% | [3]; 50 µM 31.5% | [4]; 10 µM 34% | [4]; 50 µM 36.2% | [5]; 10 µM 33.1% | [6]; 10 µM 50% | [6]; 50 µM 20.5% | [7]; 50 µM 21% | [8]; 10 µM 71.1% | [8]; 50 µM 47.5% | [9]; 10 µM 13% | [9]; 50 µM 16.8%

CCOc1ccc(/C=C\C(=O)O)cc1
inactive: [1]; 10 µM unless noted 114% | [2]; 10 µM unless noted 115% | [3]; 10 µM unless noted 101% | [4]; 10 µM unless noted 98.7% | [5]; 10 µM unless noted 109% | [6]; 10 µM unless noted 109% | [7]; 10 µM unless noted 113% | [8]; 10 µM unless noted 101% | [9]; 10 µM unless noted 96% | [10] 92%

CC(=O)Nc1ccc(OC(C)=O)cc1
inactive: [2]; 10 µM unless noted 49.5% and 99.5% | [3]; 10 µM unless noted 20.2% and 102% | [4]; 10 µM unless noted 21.8% and 98.6% | [5]; 10 µM unless noted 42% and 99.1% | [6]; 10 µM unless noted 26.8% and 110% | [7]; 10 µM unless noted 17.8% and 98.8% | [10] 15.2% and 117%
6.69% (active) and 106% (inactive): [9]; 10 µM unless noted
-16.6% (active) and 111% (inactive): [1]; 10 µM unless noted
-40.5% (active) and 65.6% (inactive): [8]; 10 µM unless noted
